Results: PubChem BioAssay
Active and inactive are the calls of the source. How the calls were made is not given here.

Experiment: inhibition of 3D7 malaria parasite growth – strain 3D7 (AID 2306);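 further: 0% = DMSO wells and 100% = chloroquine plus artemisinin control wells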
Conditions: P. falciparum 3D7 erythrocytic growth, LDH absorbance, 72 h; at 2 µM; active compounds read high

Growth inhibition, active:
N#Cc1ccc2c(c1)CN(C1CCC(NC(=O)c3cc(-c4ccc(Cl)cc4)cs3)CC1)CCC2 (centres undefined) 101%, O=C(Nc1ccc(-c2nc3ccccc3[nH]2)cc1)C1CCN(Cc2ccc(F)cc2)CC1 102%, OC(CNCCCCCCNCC(O)c1ccc(Cl)c(Cl)c1)c1ccc(Cl)c(Cl)c1 (centres undefined) 90%, S=C(NCCc1ccccc1)Nc1ccc2ncsc2c1 96%, COc1ccc2ncc(C#N)c(CCN3CCC(NCc4ccc5c(c4)OCCO5)CC3)c2c1 96%, CN(C)c1nc2cc(-n3cnc4cc(-c5ccc(Cl)cc5)sc4c3=O)ccc2n1CCCN1CCCC1 97%, CCOc1ccc(-c2nonc2NC(=O)c2ccccc2F)cc1OCC 90%, Nc1cccc(CNCc2cccc(-c3cccc(-c4nc5ccc(C(F)(F)F)cc5[nH]4)c3)c2)c1 102%, CN(C)CCOc1ccc(/C(=C(/CCCn2ccnc2)c2ccccc2)c2ccc(O)cc2)cc1 101%, N#Cc1ccc(NC(=NC2CCCc3ccccc32)Nc2ccc(-c3ccccc3)cc2)c(O)c1 (centres undefined) 99%, Cc1ccc(NC(=O)Nc2ccc(Cl)c(C(F)(F)F)c2)cc1-c1ccc(C(=O)Nc2ccncc2)cc1 99%, COc1cc2nc(Nc3ccc(N4CCOCC4)cc3)nc(N)c2cc1OC 95%, COc1ccc(CNC2CCN(C)CC2)cc1-c1ccc(S(=O)(=O)NCC2CCCO2)s1 (centres undefined) 95%, COc1ccc2nccc([C@@H](O)CN3CCC(NC(=O)C(=Cc4ccc(C#N)cc4)c4ccc(-c5ccccc5)cc4)CC3)c2c1 101%, Cc1ccc(C(=O)Nc2cccc(CN3CCCN(Cc4ccc(O)cc4)CC3)c2)s1 90%, FC(F)(F)c1ccc2nc(-c3ccc(-c4ccc(CNCCN5CCNCC5)cc4)s3)[nH]c2c1 94%, O=C(NCCN1CCOCC1)c1ccc(O)c(-c2cccc(C(F)(F)F)c2)c1 95%, CCc1nonc1NC(=O)c1oc2c(C)c(C)ccc2c1C 89%, CCc1cn2c3c(cc(C(=O)N[C@@H](Cc4ccccc4)[C@H](O)CNCc4ccc(C)cc4)cc13)N(C)S(=O)(=O)CC2 99%, CCc1cccc2c(C#N)cn(CC(=O)NCCc3ccccc3)c12 95%, CN(C)c1ccc(CN2CCC(NC(=O)c3ccc(-c4cccc(C(F)(F)F)c4)s3)CC2)cc1 97%, CN(C)CCOc1cc(NC(=O)Nc2ccc(-c3ccncc3)c(Cl)c2)ccc1I 101%, FC(F)(F)c1cccc(CNCC2CCN(Cc3ccc4c(c3)OCO4)CC2)c1 100%, CN1c2ccccc2Sc2cc(CNCCSCCNCc3ccc4c(c3)Sc3ccccc3N4C)ccc21 84%, CCc1c(C)nc(-n2nc(C)cc2NC(=O)CCc2ccccc2)[nH]c1=O 97%, CCc1ccc(-c2cnc(N)c3cc(-c4ccnc(N)n4)ccc23)cc1 92%, COc1cc(SC)c(Br)cc1-c1nc2ccncc2[nH]1 91%, COc1cccc(C2(c3cccc(OC)c3)N=C(N)N(CCCc3ccccc3)C2=O)c1 98%, COc1cccc(CNc2ncc(-c3ccsc3)c(-c3nccs3)n2)c1 89%, COc1cc(C(=O)Nc2cccc(-c3cn4cccc(C)c4n3)c2)cc(OC)c1OC 99%, Cc1cccc2[nH]c(-c3ccc(-c4cccc(CNCCN5CCNCC5)c4)cc3)nc12 85%, Cc1c(NCCCNCc2cc(Cl)cc(Cl)c2Cl)[nH]c2ccccc2c1=O 101%, CC1CCC2(CC1)N=C(N)N=C(N)N2OCc1ccc(Br)c2ccccc12 (centres undefined) 96%, Cc1cc(NC(=O)Nc2ccc(Cl)cc2F)c2ccccc2n1 100%, COc1ccc(NCc2cccc(-c3cccc(CNCCc4ccccc4)c3)c2)cc1 96%, CCC(=O)N(c1ccccc1)C1CCN(CCCC(NC(=O)c2cc(C(F)(F)F)cc(C(F)(F)F)c2)c2ccc(Cl)c(Cl)c2)CC1 (centres undefined) 96%, N#Cc1ccc(NC(=O)c2ccc(C(=O)NCCCCN3CCC(c4ccc5c(c4OCCOC4CCCCO4)CCCC5)CC3)cc2)cc1 (centres undefined) 99%, O=c1cc(NCCCNCc2ccc(C(F)(F)F)c(F)c2)[nH]c2ccccc12 93%, CN1CCN(CCCN(Cc2ccc(-c3ccc(CNCc4ccc5c(c4)OCO5)cc3)cc2)C(=O)Nc2ccccc2)CC1 94%
